# GDH-TPI inh: GDH-TPI coupled enzyme inhibition counter-screen | GDH-TPI coupled enzyme counterscreen, NADH absorbance | inhibition, % at 4.8 µM | hit rate 1.2% among 360,000 | AID 588335; in the data active means inhibition above about 30%;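 further: 0% = DMSO wells and 100% = wells lacking the enzyme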
# FBA Mtb inh: inhibits M. tuberculosis FBA enzyme; inhibition, % at 1 µM; AID 588726; hit rate 2.3% among 360,000; P9WQA3; purified M. tuberculosis FBA, fluorescence read-out; in the data active means inhibition above about 27%;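 further: 0% = vehicle and 100% = reference inhibitor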
# Target sequence (P9WQA3 whole entry, looked up): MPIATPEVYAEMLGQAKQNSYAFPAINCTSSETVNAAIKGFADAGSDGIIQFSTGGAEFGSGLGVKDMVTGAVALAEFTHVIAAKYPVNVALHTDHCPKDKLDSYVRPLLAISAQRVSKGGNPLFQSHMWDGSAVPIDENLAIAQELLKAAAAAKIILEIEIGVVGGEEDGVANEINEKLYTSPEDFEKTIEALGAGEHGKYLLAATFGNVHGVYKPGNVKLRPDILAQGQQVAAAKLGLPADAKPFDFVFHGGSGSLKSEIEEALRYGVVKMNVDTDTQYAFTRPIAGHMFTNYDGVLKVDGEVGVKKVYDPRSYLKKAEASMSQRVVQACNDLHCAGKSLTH
# BoNT F protease: BoNT F light chain protease inhibition; Multiplex microsphere protease cleavage assay, flow cytometry; inhibition, % at 10 µM; hit rate 0.22% among 360,000; AID 588497; in the data active means inhibition above about 35%, passing the limit was not always enough; inconclusive means no clear call, values can overlap the other calls; further: plate controls were buffer without enzyme for full effect and enzyme alone for no effect
# BoNT-A LC inh2: inhibitors of Botulinum neurotoxin A light chain protease; multiplex microsphere protease substrate cleavage, flow cytometry; hit rate 0.17% among 360,000; AID 588499; inhibition, % at 10 µM; further: plate controls were buffer without enzyme for full effect and enzyme alone for no effect
# Anthrax LF prot: anthrax lethal factor protease inhibition; AID 588501; hit rate 0.12% among 360,000; P15917; multiplex microsphere protease cleavage assay, LF; inhibition, % at 10 µM; further: plate controls were buffer without enzyme for full effect and enzyme alone for no effect
# Autofluor counter: counter-screen for toxin protease inhibitors: compound fluorescence; compound autofluorescence counterscreen, microsphere flow cytometry; active compounds read high; fluorescence intensity (test concentration not listed); hit rate 3.1% among 360,000; in the data active means fluorescence intensity above about 16000; inconclusive means no clear call, values can overlap the other calls
# The depositor's hits bear a star; ? = inconclusive; / = no result given; + = active, no number. Only some compounds are listed: those with a hit (about 6.6% of all), similar ones and a draw of the others. Unless noted, no stated cut-off is given here; in the data, active means inhibition above about 30%; inconclusive means no clear call, values can overlap the other calls; inactive means below that.
SMILES,GDH-TPI inh,FBA Mtb inh,BoNT F protease,BoNT-A LC inh2,Anthrax LF prot,Autofluor counter
CC(C)(C)c1ccc(C(=O)NC(=O)COC(=O)c2ccc(Br)o2)cc1,4,-2,-2,-1,0,4122
CCCN1C2=C(C(=O)CC(C)(C)C2)C(c2ccc(F)cc2)C2=C1c1ccccc1C2=O (stereo unspecified),2,1,-5,-1,-6,11164
Cc1cccc(C)c1C(O)c1ncc(-c2ccccc2Cl)[nH]1 (stereo unspecified),1,-3,-4,0,-4,3625
O=C(CSc1nnc(CNC(=O)c2cccs2)o1)Nc1cccc(Cl)c1,8,4,-1,-1,-7,5346
CC1=CC(C)(C)NC(=S)N1c1cccc2cc(S(=O)(=O)O)ccc12,4,3,-13,-1,-6,2799
COc1cc(Br)cc2cc(C(=O)N3CCN(c4ccccn4)CC3)c(=O)oc12,8,1,-1,-1,0,23664*
CCCCOC(=O)c1ccc(NC(=O)C(=O)NCc2ccccn2)cc1,-4,-1,-8,-1,1,6353
COc1ccc(NC(=O)Nc2nc(C)cc(C)n2)c(OC)c1,-8,1,16,-4,-9,3820
CC1CCN(C(=O)CSc2nnc(-c3cccnc3)n2C2CCCCC2)CC1,19,-1,-9,?,-3,17010*
CC(C)(C)NC(=O)NC(=O)COC(=O)CCCc1c[nH]c2ccccc12,1,-1,-9,-3,-3,24864*
O=C(O)C1CC(=O)N(c2ccc(OCc3ccccc3)cc2)C1 (stereo unspecified),-9,-2,4,3,1,21268*
COc1ccc(/C=C/C(=O)NC(=S)NNC(=O)Cc2cccs2)cc1,41*,7,3,0,-3,2430
O=C(Nc1cc(Cl)cc(Cl)c1)c1coc(=O)c(Br)c1,32*,137*,?,-6,2,3837
Cc1ccc(S(=O)(=O)N2CCN(CC(=O)Nc3ccccc3Cl)CC2)cc1,5,3,1,2,8,8525
O=c1[nH][nH]c2c1[C@H](C1CCCC1)O[C@H](CCc1ccccc1)C2,/,/,-1,1,1,5750
CC(C)OCCCNC(=O)CN1C(=O)/C(=C/c2ccccc2)Sc2ccccc21,9,-1,1,-1,-1,2625
Cc1ccc(C)c(/C(O)=C2\C(=O)C(=O)N(CCCN3CCOCC3)C2c2cccnc2)c1 (stereo unspecified),53*,-3,2,0,-2,2965
COc1ccc(S(=O)(=O)N2Cc3ccccc3CC2C(=O)Nc2nccs2)cc1 (stereo unspecified),1,1,-5,-1,-3,23488*
N#Cc1nc(-c2cccs2)oc1NCCN1CCOCC1,32*,195*,-2,0,0,2115
O=C(CN1CCN(c2ccccc2O)CC1)Nc1ccc2c(c1)CCC2,8,1,-3,0,0,1880
Cc1ccc(C)c(NC(=O)c2nnn(Cc3ccccc3C)c2N)c1,7,-1,-3,-1,-2,23851*
CCOC(=O)c1cccc(NC(=O)Cn2cnc3c2c(=O)n(C)c(=O)n3C)c1,-6,-1,-3,?,0,20236*
CCN(CC)S(=O)(=O)c1ccc2nc(SC)sc2c1,-7,0,1,2,0,18930*
C1CCC(Nc2nnnn2C2CCCCC2)CC1,3,1,13,0,2,4757
CCN(C(=O)c1ccnc(C(C)(C)C)c1)c1ccccc1,4,-2,6,6,-3,21211*
CC(C)(C)c1cc(C(=S)N2CCN(CCO)CC2)cc(C(C)(C)C)c1O,0,5,0,1,-4,23211*
COc1ccc(CCNS(=O)(=O)c2cccc(F)c2)cc1OC,7,0,1,2,-1,15520
CC1=CC(=O)C2=C(C)CCC3C(C)C(=O)OC3C12 (stereo unspecified),0,-1,-2,-1,7,5342
CCCCOC(=O)Nc1ccc(S(=O)(=O)Nn2cnnc2)cc1,8,-2,-20,?,-5,29599*
COC(=O)N1CCCc2cc(C)ccc21,1,5,-2,-1,-3,4579

# Source: PubChem
